# From PubChem BioAssay (Tox21)
# Inconclusive results are not listed. A call without a number means that no potency is given here. The source made the active and inactive calls. Calls follow the shape of the dose curve; as a rule, active = well fitted cell-killing curve with a large enough effect in the repeat runs; inconclusive = weak or mixed curves, or effect the other way; inactive = flat fitted curve, though single readings scatter.
# Assay: qHTS assay to identify small molecule antagonists of the retinoid acid receptor (RAR) signaling pathway - cell viability counter screen (AID 1159551); also: nearly all actives have a fitted effect of over 35% in size
# Details: C3RL4 cells viability, ATP luminescence (CellTiter-Glo), 6 h; series mostly up to 92.4 µM
# Source text: U.S. Tox21 Program National Center for Advancing Translational Sciences [NCATS] NIH Chemical Genomics Center [NCGC] U.S. Environmental Protection Agency [EPA] National Institutes of Environmental Health Sciences [NIEHS] National Toxicology Program [NTP] U.S. Food and Drug Administration [FDA] Tox21 Assay Overview: All-trans Retinoic acid (atRA) is the potent natural metabolite of retinol and plays an important role in normal embryonic development and maintenance of cellular phenotype in adult animals. atRA is the activating ligand for the retinoic acid receptors (RARs) which form heterodimers with retinoid X receptors (RXRs) on the retinoic acid response element (RARE). Through activation of the RAR/RXRs nuclear receptors, atRA regulates the transcription of a large number of protein-coding genes and regulatory RNAs. Intracellular levels of atRA are controlled by the retinol signaling pathway (RSP) that regulates the biosynthesis and catabolism of atRA to maintain physiological levels. Chemicals that interfere with the RSP can cause abnormal intracellular levels of atRA and therefore are potential developmental toxicants. To assess compounds for the potential adverse effect on embryonic development through interfering with retinol signaling, a cell-based RARE luciferase reporter gene assay was used. C3RL4 cell line (OARSA/CFSAN/FDA, Laurel, MD) was used to screen Tox21 10K compound library for identifying inhibitors of the RSP. Also cytotoxicity was assessed by determining the viability of cells based on the quantitation of ATP.
# Tox21 Assay Protocol Summary: C3RL4 cells were seeded at 1,000/well in 4 uL of assay medium into white solid 1,536-well tissue culture plates (Greiner Bio-One North America Inc. Monroe, NC) using a Multidrop Combi (Thermo Scientific, Waltham, MA) dispenser. After incubation at 37 C and 5% CO2 for an overnight, 23 nL of compounds dissolved in DMSO, positive control or DMSO only were transferred by a Pintool station (Kalypsys, San Diego, CA). One ul of 1 uM (final concentration) of Retinol was added right after the compound addition by using a Flying Reagent Dispenser (FRD) (Aurora Discovery, San Diego, CA). After 6 hr incubation at 37 C and 5% CO2, 5 uL of CellTiter-Glo reagent (Promega Corporation, Madison, WI) was added to each assay plate using an FRD. Luminescence was quantified on a ViewLux plate reader (PerkinElmer, Waltham, MA) after 30 min incubation at room temperature.
# Potency is read from the fitted curve at half-maximal effect.
row,SMILES,Potency
1,N[C@@H](Cc1cc(I)c(O)c(I)c1)C(=O)O,inactive
2,O=C(/C=C/c1ccc([N+](=O)[O-])cc1)c1ccccc1,inactive
3,CN=C(N)NC(=O)Nc1c(C)cccc1C,inactive
4,CC1CCCC(=O)C1=O (stereo not given),inactive
5,Cc1ccc(NC(=O)N(C)C)cc1NC(=O)N(C)C,inactive
6,COc1ccc(C(=O)NCc2ccc(OCCN(C)C)cc2)cc1OC,inactive
7,Cc1ccc2c(c1)CCCN2,inactive
8,CCN(Cc1cccc(S(=O)(=O)O)c1)c1ccc(C(=C2C=CC(=[N+](CC)Cc3cccc(S(=O)(=O)O)c3)C=C2)c2ccccc2S(=O)(=O)[O-])cc1,15.4 µM (active)
9,COc1ccc(/C=C/C(=O)c2ccc(OC)cc2OC)cc1,inactive
10,O=C(NC(Cc1cc(=O)[nH]c2ccccc12)C(=O)O)c1ccc(Cl)cc1 (stereo not given),inactive
11,c1ccc(CCCc2ccncc2)cc1,inactive
12,C/C(C=O)=C\c1ccccc1,inactive
13,CCOCCC(=O)OCC,inactive
14,COc1cc(C(C)=O)ccc1OCCCN1CCC(c2noc3cc(F)ccc23)CC1,inactive
15,CCCCCCCC(=O)Oc1c(Br)cc(C#N)cc1Br,inactive
16,CC(C)c1ccc(C(=O)N=C(N)N)cc1S(C)(=O)=O,inactive
17,CC[C@@H](CO)NCCN[C@@H](CC)CO,inactive
18,Cc1ccc(Nc2c(F)cccc2Cl)c(CC(=O)O)c1,inactive
19,BrC(Br)C(Br)Br,inactive
20,O=NN(CCCl)C(=O)NCCCl,inactive

row,SMILES,Potency
1,CC(C)(C)NCC(O)COc1cccc2c1C[C@H](O)[C@H](O)C2 (stereo not given in full),inactive
2,NC(=O)c1ccccc1[N+](=O)[O-],inactive
3,Cc1ccccc1S(N)(=O)=O,inactive
4,CCCCCCCCCCCCCC(=O)OCC(O)CO (stereo not given),inactive
5,CC1CCCO1 (stereo not given),inactive
6,COc1ccc(-n2nc(C(F)F)cc2-c2ccc(S(C)=O)cc2)cc1 (stereo not given),inactive
7,CNCc1ccc(NC(=O)c2c[nH]c3c2C(=O)CCC3)cc1,inactive
8,CC(=O)C(C)=O,inactive
9,Cc1cn([C@H]2C[C@H](F)[C@@H](CO)O2)c(=O)[nH]c1=O,inactive
10,O=C(O)c1cccc(C[C@@H]2COc3ccc(OCc4nc5cc(F)ccc5s4)cc3[C@@H]2O)c1,inactive
11,CS(=O)(=O)c1ccc([C@@H](C[C@H]2CCC(=O)C2)C(=O)Nc2cnccn2)cc1Cl,inactive
12,CCC1CCC(CCC(=O)O)C1 (stereo not given),inactive
13,CCCCC(CC)COS(=O)(=O)O (stereo not given),inactive
14,c1ccc(CNc2ncnc3c2ncn3C2CCCCO2)cc1 (stereo not given),inactive
15,Oc1ccc2c(c1)Cc1ccccc1-2,inactive
16,CC(=O)OCC(=O)[C@@]1(OC(C)=O)[C@@H](C)C[C@H]2[C@@H]3C[C@H](F)C4=CC(=O)C=C[C@]4(C)[C@@]3(F)[C@@H](O)C[C@@]21C,inactive
17,O=C(Nc1ccc(C(=O)O)c(O)c1)c1ccccc1,inactive
18,CN1CCCN(C(c2ccccc2)c2ccc(Cl)cc2)CC1 (stereo not given),inactive
19,CCC(C)(C)C(=O)O,inactive
20,CC(C)(C)C(O)/C=C/c1ccc2c(c1)OCO2 (stereo not given),inactive
